Assay results: PubChem BioAssay AID2284354 (EPA ToxCast)
Records with an inconclusive call do not appear. The source made the active and inactive calls. Rule for the calls: active = hit-call score of the fitted dose curve at least 0.9, where 1 is the maximum; inconclusive = response in the unintended direction; inactive = score below 0.9.

Target: human Retinoid X Receptor beta (RXRb), RXRB (gene 6257) (UniProt P28702)
Assay: ATG_hRXRb_EcoTox2: Attagene TRANS-FACTORIAL EcoTox-2 HepG2 Assay for human Retinoid X Receptor beta (RXRb)
Protocol: ATG_EcoTox2 is a cell-based, multiplexed assay created by modifying the existing Attagene TRANS-FACTORIAL system to include a panel of nuclear receptors from some or all the following species: human (Homo sapiens), african clawed frog (Xenopus laevis), rainbow trout (Oncorhynchus mykiss), japanese medaka (Oryzias latipes), and zebrafish (Danio rerio). The ECOTOX2-FACTORIAL format uses HepG2, a human liver cell line, with measurements taken at 24 hours after chemical dosing in a 24-well plate. ATG_hRXRb_EcoTox2 is one of 29 assay components calculated in the ATG_EcoTox2 assay. It is designed to make measurements of mRNA induction, a form of inducible reporter, as detected with fluorescence intensity signals by Reverse transcription polymerase chain reaction (RT-PCR) and Capillary electrophoresis technology.The assay endpoint ATG_hRXRb_EcoTox2 was analyzed in the positive analysis fitting direction relative to DMSO as the negative control and baseline of activity. Using a type of inducible reporter, measures of mRNA for gain-of-signal activity can be used to understand the reporter gene at the transcription factor-level as they relate to the gene RXRb. Furthermore, this assay endpoint can be referred to as a primary readout, because this assay has produced multiple assay endpoints where this one serves a reporter gene function. To generalize the intended target to other relatable targets, this assay endpoint is annotated to the nuclear receptor intended target family, where the subfamily is non-steroidal.
Human liver HepG2 cells are transiently transfected with multiple reporter transcription units (MRTUs) in 6-well plates using FuGene 6 reagent (Roche; 3 ml FuGene/1 mg DNA). The MRTU constructs are regulated by a cis-regulating element (promoter). Each RTU expresses a GAL4-UAS that regulates the transcription of a nearby target reporter gene sequence. A major difference between the CIS and TRANS system is that in CIS activities of endogenous TFs are measured, whereas the TRANS assay evaluates changes in activities of exogenous, chimeric NR-Gal4 proteins. […] At the end of 24 hour incubation, total RNA was isolated using TriZol reagent (Invitrogen). The isolated RNA is then reverse-transcribed using oligo(dT) primer and Mo-MLV reverse transcriptase (Invitrogen) with DNAse I (Ambion) treatment for 30 min. The one-tenth of the produced cDNA was amplified by PCR using Taq DNA polymerase (Invitrogen) and two reporter sequence-specific primers. The PCR products were fluorescently labeled by primer extension with 6-arboxyfluorescein (6-FAM) 5'-labeled reporter sequence-specific primer (2 min at 95 C, 20 s at 68 C and 10 min at 72 C) and these products were digested with 5U of HpaI (New England Biolabs) for 2h at 37 C. The fragments were purified using Qiaquick PCR columns (Qiagen), analyzed on an ABI 3130xL genetic analyzer (Applied Biosystems) with peak positions identified by using a set of X-rhodamine (ROX)-labeled MapMarker1000 molecular weight standards (BioVentures). The raw capillary electrophoresis data was processed using Attagraph software (Attagene).

Chain of human Retinoid X Receptor beta (RXRb), RXRB (gene 6257) (P28702 whole entry, looked up): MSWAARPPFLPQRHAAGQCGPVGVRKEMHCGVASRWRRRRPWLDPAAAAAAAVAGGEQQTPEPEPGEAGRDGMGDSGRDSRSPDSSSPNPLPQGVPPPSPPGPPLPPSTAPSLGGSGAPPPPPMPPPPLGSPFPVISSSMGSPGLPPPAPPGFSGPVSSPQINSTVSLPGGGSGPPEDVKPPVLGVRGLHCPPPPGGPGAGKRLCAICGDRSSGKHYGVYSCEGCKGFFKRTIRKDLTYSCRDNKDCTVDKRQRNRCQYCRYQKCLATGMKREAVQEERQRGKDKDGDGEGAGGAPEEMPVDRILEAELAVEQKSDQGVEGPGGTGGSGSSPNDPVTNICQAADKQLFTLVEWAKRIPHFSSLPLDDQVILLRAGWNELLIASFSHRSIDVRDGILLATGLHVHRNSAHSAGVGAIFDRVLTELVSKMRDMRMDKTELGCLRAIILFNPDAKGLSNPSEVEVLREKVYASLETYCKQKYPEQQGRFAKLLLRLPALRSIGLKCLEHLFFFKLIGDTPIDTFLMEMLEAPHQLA

Compound | outcome | AC50
CC(C)(Oc1ccc(Cl)cc1)C(=O)O | inactive | –
C[C@]12C=CC(=O)C=C1CC[C@@H]1[C@@H]2C(=O)C[C@@]2(C)[C@H]1CC[C@]2(O)C(=O)CO | inactive | –
Cc1ccc(C)c(OCCCC(C)(C)C(=O)O)c1 | – | 18.6 µM (active)
CC(C)(Oc1ccc(C2CC2(Cl)Cl)cc1)C(=O)O (centres undefined) | inactive | –
C[C@@H]1C[C@H]2[C@@H]3CCC4=CC(=O)C=C[C@]4(C)[C@@]3(F)[C@@H](O)C[C@]2(C)[C@@]1(O)C(=O)COP(=O)(O)O | inactive | –
CN(CCOc1ccc(CC2SC(=O)NC2=O)cc1)c1ccccn1 (centres undefined) | – | 13 µM (active)
CC(c1cc2ccccc2s1)N(O)C(N)=O (centres undefined) | inactive | –
CC(C)OC(=O)C(C)(C)Oc1ccc(C(=O)c2ccc(Cl)cc2)cc1 | inactive | –
CC(C)(Oc1ccc(CCNC(=O)c2ccc(Cl)cc2)cc1)C(=O)O | inactive | –
